Source: the supplement of paper PMC12669032
Unmarked numbers belong to inactive results.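 How the source made its calls: active = AUC reduced over 20% with Padj below 0.05 in at least 2 of 3 replicates; inactive = otherwise.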

Assays:
Experiment in all cases: growth AUC relative to DMSO control (median of replicates) (fraction); higher = more growth (less inhibition), active = hit call of the paper
Settings in all cases: 20 µM; 24 h
Coprococcus comes = system: Coprococcus comes
How it was run: (§1)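 Gut bacterial monocultures in mGAM were treated with 20 µM compound (1% DMSO) and grown anaerobically at 37 °C in round-bottom 96-well plates from OD600 0.05. OD600 was read hourly for 24 h, with the minimum OD set to 0. Area under the growth curve was normalised to the plate median of solvent-only wells, or to row and column medians on the industrial chemical plate. Each value is the median of three biological replicates, each grown on a separate day.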

Escherichia coli ED1a = system: Escherichia coli ED1a
How it was run: as §1

Escherichia coli IAI1 = system: Escherichia coli IAI1
How it was run: as §1

Eubacterium rectale = system: Eubacterium rectale
How it was run: as §1

[1] = system: Fusobacterium nucleatum subsp. animalis
How it was run: as §1

Lactobacillus gasseri = system: Lactobacillus gasseri
How it was run: as §1

Lactobacillus paracasei = system: Lactobacillus paracasei
How it was run: as §1

Odoribacter splanchnicus = system: Odoribacter splanchnicus
How it was run: as §1

[2] = system: Parabacteroides distasonis
How it was run: as §1

Parabacteroides merdae = system: Parabacteroides merdae
How it was run: as §1

Roseburia intestinalis = system: Roseburia intestinalis
How it was run: as §1

Streptococcus salivarius = system: Streptococcus salivarius
How it was run: as §1

| SMILES | growth AUC (Coprococcus comes) | growth AUC (Escherichia coli ED1a) | growth AUC (Escherichia coli IAI1) | growth AUC (Eubacterium rectale) | growth AUC [1] | growth AUC (Lactobacillus gasseri) | growth AUC (Lactobacillus paracasei) | growth AUC (Odoribacter splanchnicus) | growth AUC [2] | growth AUC (Parabacteroides merdae) | growth AUC (Roseburia intestinalis) | growth AUC (Streptococcus salivarius) |
| --- | --- | --- | --- | --- | --- | --- | --- | --- | --- | --- | --- | --- |
| CC(C)=CC1C(C(=O)OCc2coc(Cc3ccccc3)c2)C1(C)C (stereo not drawn) | 1.01 | 0.996 | 1.01 | 0.917 | 0.878 | 1.06 | 1.12 | 0.98 | 1.01 | 0.944 | 0.921 | 0.99 |
| CCCCc1c(C)nc(N(C)C)[nH]c1=O | 1 | 0.976 | 0.913 | 0.825 | 1.09 | 1 | 0.896 | 1.05 | 1.03 | 1.01 | 0.959 | 1.02 |
| Oc1ccc(Cc2ccc(O)cc2)cc1 | 0.968 | 1.03 | 0.979 | 1.09 | 0.987 | 1.04 | 0.962 | 0.942 | 0.89 | 0.994 | 0.999 | 0.966 |
| CCCSP(=S)(OCC)Oc1ccc(SC)cc1 (stereo not drawn) | 1.04 | 1.01 | 0.959 | 0.985 | 1.07 | 0.946 | 1.02 | 1.07 | 0.98 | 0.996 | 1.06 | 0.93 |
| N#Cc1c[nH]cc1-c1cccc2c1OC(F)(F)O2 | 1.05 | 0.969 | 0.978 | 0.857 | 0.888 | 0.866 | 0.908 | 0.985 | 0.759 (active) | 0.88 | 1.07 | 0.962 |
| CCCSP(=O)(OCC)SCCC | 1.03 | 1.02 | 0.987 | 1.07 | 0.995 | 0.902 | 0.96 | 0.986 | 0.976 | 1.01 | 1 | 0.984 |
| CCN(CC)C(=O)/C(Cl)=C(/C)OP(=O)(OC)OC | 0.978 | 0.942 | 0.953 | 1.08 | 1 | 0.886 | 0.969 | 0.935 | 0.888 | 0.978 | 1.01 | 0.994 |
| Cl.NC1=NCCN1Cc1ccc(Cl)nc1 | 1.13 | 1.04 | 1.03 | 0.945 | 1.06 | 1.02 | 1.06 | 0.507 (active) | 1.02 | 1.05 | 0.963 | 1.01 |
| CCOC(=O)c1cn2nc(OP(=S)(OCC)OCC)cc2nc1C | 0.952 | 0.981 | 0.97 | 1.13 | 0.938 | 0.908 | 0.911 | 0.692 (active) | 0.662 (active) | 0.909 | 0.981 | 0.981 |
| Nc1nc(N)nc(NC2CC2)n1 | 1 | 0.982 | 0.986 | 1.04 | 1.04 | 0.877 | 0.959 | 1.04 | 1.03 | 1 | 0.97 | 0.981 |
| CC(C)N1C(=O)c2ccccc2NS1(=O)=O | 1.05 | 0.972 | 0.97 | 1.1 | 1.01 | 0.945 | 0.932 | 0.992 | 0.787 | 1.02 | 1 | 0.978 |
| C[Si](Cn1cncn1)(c1ccc(F)cc1)c1ccc(F)cc1 | 0.412 (active) | 0.982 | 0.946 | 0.504 (active) | 0.9 | 1.04 | 0.925 | 0.925 | 0.915 | 0.964 | 0.853 | 0.988 |
| Nc1c(Cl)cc([N+](=O)[O-])cc1Cl | 1.01 | 0.951 | 0.962 | 1.08 | 0.898 | 0.923 | 1.1 | 1.03 | 0.933 | 0.93 | 0.925 | 0.956 |
| O=C(O)c1ccc(=O)[nH]c1 | 0.999 | 0.99 | 1.03 | 0.976 | 0.982 | 0.972 | 0.987 | 0.985 | 1.02 | 0.983 | 1.01 | 0.981 |
| CCC(C)c1cc([N+](=O)[O-])cc([N+](=O)[O-])c1OC(=O)C=C(C)C (stereo not drawn) | 0.945 | 0.968 | 0.973 | 0.978 | 0.802 | 0.762 | 0.955 | 0.515 (active) | 0.418 (active) | 0.902 | 0.948 | 0.872 |
| Cc1cc(Cl)ccc1OCC(=O)O | 1.02 | 1.02 | 1 | 0.984 | 1.07 | 1.05 | 1.04 | 1.05 | 1.01 | 1.04 | 1.02 | 0.983 |
| CCOC(=O)C(O)(c1ccc(Cl)cc1)c1ccc(Cl)cc1 | 0.953 | 1.03 | 0.968 | 1.02 | 0.879 | 1.03 | 0.979 | 0.992 | 0.823 | 0.92 | 1.03 | 0.978 |
| Fc1ccc(C2(Cn3cncn3)OC2c2ccccc2Cl)cc1 (stereo not drawn) | 0.969 | 1.02 | 1.01 | 0.72 (active) | 0.95 | 0.996 | 0.942 | 0.864 | 0.968 | 0.933 | 1.03 | 0.966 |
| CCOP(=S)(OCC)SCCS(=O)(=O)CC | 1.02 | 1.05 | 0.994 | 1.02 | 1 | 0.903 | 1.01 | 1.06 | 1.04 | 0.991 | 0.971 | 0.994 |
| CCC1COC(Cn2cncn2)(c2ccc(Cl)cc2Cl)O1 (stereo not drawn) | 0.982 | 0.988 | 0.96 | 0.755 | 0.917 | 1.1 | 0.92 | 0.983 | 1 | 0.948 | 0.936 | 0.948 |
| CCOP(=O)(SC(C)CC)N1CCSC1=O (stereo not drawn) | 1 | 0.984 | 0.986 | 0.862 | 1.01 | 0.997 | 1.01 | 1.04 | 1.05 | 1.01 | 1.03 | 1.02 |
| CNC(=O)O/N=C(\C)SC | 0.981 | 0.979 | 1.01 | 1.01 | 0.985 | 1.02 | 0.967 | 0.992 | 0.986 | 1 | 0.994 | 0.973 |
| CCOc1nc(NC)nc(NC(=O)NS(=O)(=O)c2ccccc2C(=O)OC)n1 | 0.996 | 1.02 | 1.02 | 0.974 | 1.04 | 1.23 | 1.04 | 1.04 | 1.05 | 1.03 | 0.992 | 1.03 |
| COC(=O)Nc1cccc(OC(=O)Nc2cccc(C)c2)c1 | 1.03 | 1 | 0.966 | 1 | 0.944 | 0.933 | 0.987 | 1.05 | 0.976 | 0.968 | 0.936 | 0.996 |
